In general, inhibition refers to the drop in the measured response relative to a control, in per cent.

Test [1] in a line: rapamycin-like changes in RPL19A-GFP expression – cell-based, S. cerevisiae, multiplex flow cytometry, primary screen (AID 1862; in the data active = percent of DMSO control GFP below about 86%;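 note: lower values mimic rapamycin by blocking the RPL19A rise seen in DMSO cells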). The following applies: S. cerevisiae RPL19A-GFP strain, flow cytometry fluorescence, 3 h; at 10 µM; stronger effect = lower value.
Test [2] can be described thus: TOR pathway GLN3 branch reporter MEP2-GFP changes – S. cerevisiae, multiplex flow cytometry, primary screen (AID 1867;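 active = GFP response, as percent of the DMSO control, above the screen-wide mean plus 3 SD, about 139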;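 note: median GFP channel fluorescence of barcode-gated MEP2-GFP cells measured by flow cytometry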). Conditions: S. cerevisiae MEP2-GFP strain, 3 h, at 10 µM, stronger effect = higher value, 100% means same as DMSO wells. On the technique in general: A flow cytometer gives signals particle by particle.
Test [3] is described as follows: TOR pathway RTG branch CIT2 reporter changes – S. cerevisiae, GFP fusion, multiplex flow cytometry, primary screen (AID 1870;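 active = percent response above a set limit, the screen-wide mean plus 3 SD, cut at about 130% in these data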;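 note: barcoded CIT2-GFP strain pooled with four other GFP strains with rapamycin as positive control; median GFP fluorescence per well over plate mean of DMSO wells so 100% = DMSO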). Conditions: S. cerevisiae CIT2-GFP expression, 3 h, at 10 µM, stronger effect = higher value.
Test [4] is described as follows: TOR pathway LAP4-GFP level changes – S. cerevisiae, multiplex flow cytometry, primary screen (AID 1873;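 active = GFP signal, as percent of the solvent control, above the screen mean plus 3 SD, about 149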). Conditions: S. cerevisiae LAP4-GFP expression, 3 h, at 10 µM, stronger effect = higher value.
A short description of test [5]: yeast AGP1-GFP level changes, GLN3 branch – cell-based, multiplex flow cytometry, S. cerevisiae, primary screen (AID 1887;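 active = GFP signal above the screen-wide mean plus 3 SD, that is over about 124.5% of the solvent control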;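 note: AGP1-GFP fusion strain of S. cerevisiae within a five-strain barcoded multiplex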). The following applies: 3 h, at 10 µM, stronger effect = higher value.
Test [6] can be described thus: reduced mouse 2C T cell binding to pMHC/ICAM-1 vesicles – MLPCN validation set, flow cytometry, LFA-1/ICAM-1 modulator project, pilot screen (AID 2523;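 active = response below a set limit, under 55% cells CD8-positive and vesicle-bound, and CD8 cells' 90th-percentile brightness under 279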;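 for vesicle binding response: mean PE anti-B7-1 fluorescence of CD8+ cells relative to row control; 100% = QL9-loaded vesicles with DMSO vehicle in the same plate row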). The following applies: 2C mouse CD8+ T cells, at 7 µM, stronger effect = lower value; double positive events: measured here: CD8+/vesicle+ event percentage.
Test [7] has as its target Integrin beta-1 (Homo sapiens) + Integrin alpha-4 (Homo sapiens) (UniProt P13612+P05556). The experiment in a line: alpha4beta1 integrin LIBS antibody binding reduction – U937 cells, HUTS-21 mAb, flow cytometry, validation set, VLA-4 allosteric modulator project, pilot screen (AID 2674;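 active = inhibition above 50%, about 3 SD of the validation set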;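 note: antibody binding induced by the VLA-4 ligand LDV present at three times its Kd; 0% = LDV ligand with antibody and no compound and 100% = antibody without LDV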). The following applies: HUTS-21 LIBS mAb binding, at 6.7 µM, stronger effect = higher value, binding induced by LDV ligand.

Test [8] can be described thus: calorie-restriction mimetic ROS inhibitors, yeast – validation compound set, pilot screen (AID 2706;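 active = superoxide response below 65% of plate, a cut near 3 SD across the whole screen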;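 note: yeast exposed to compound for one week at 30 degrees C before staining; 100% = mean of all compound wells on the same plate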). The following applies: S. cerevisiae aging, superoxide DHE fluorescence; at 10 µM; stronger effect = lower value.
The target in test [9] is Beta-adrenergic receptor kinase 1 (Homo sapiens) (UniProt P25098). The experiment in a line: GRK2 binders displacing RNA aptamer, biochemical, validation, human GRK2, bead flow cytometry (AID 488806;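 active = aptamer binding inhibition above 30%, about 3 SD of noise from non-fluorescent compounds; inactive = inhibition at or below 30%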). Conditions: bead-bound GRK2, FAM-aptamer displacement, at 10 µM, stronger effect = higher value.
Beta-adrenergic receptor kinase 1 (Homo sapiens), sequence (P25098 whole entry, looked up): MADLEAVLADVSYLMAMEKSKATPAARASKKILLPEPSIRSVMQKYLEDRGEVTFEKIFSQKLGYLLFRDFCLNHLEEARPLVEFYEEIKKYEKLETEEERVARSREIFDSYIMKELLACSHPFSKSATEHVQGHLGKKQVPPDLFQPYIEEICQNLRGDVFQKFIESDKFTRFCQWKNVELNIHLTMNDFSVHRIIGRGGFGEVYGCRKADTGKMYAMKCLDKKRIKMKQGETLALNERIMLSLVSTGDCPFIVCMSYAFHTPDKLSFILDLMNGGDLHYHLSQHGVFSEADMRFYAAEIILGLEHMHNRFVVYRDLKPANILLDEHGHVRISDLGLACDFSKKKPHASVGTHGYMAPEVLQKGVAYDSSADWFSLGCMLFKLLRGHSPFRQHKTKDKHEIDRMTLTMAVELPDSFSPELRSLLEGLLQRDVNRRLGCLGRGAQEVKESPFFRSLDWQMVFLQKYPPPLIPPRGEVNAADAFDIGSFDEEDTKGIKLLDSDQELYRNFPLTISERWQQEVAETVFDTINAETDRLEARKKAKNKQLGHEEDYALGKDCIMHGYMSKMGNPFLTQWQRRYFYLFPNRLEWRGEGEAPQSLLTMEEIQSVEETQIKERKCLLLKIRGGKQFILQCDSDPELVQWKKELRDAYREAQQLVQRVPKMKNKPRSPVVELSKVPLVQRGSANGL
Test [10] addresses Beta-2 adrenergic receptor (Homo sapiens) (UniProt P07550). The experiment in a line: agonist-induced loss of surface beta2AR – cell-based, FAP fluorogen, flow cytometry, validation set, pilot screen (AID 504459;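 active = percent response above 42, roughly 3 SD of non-fluorescent test compounds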;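 note: agonist-driven loss of surface beta2AR via internalization measured by FAP dye flow cytometry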). The following applies: Am2.2-beta2AR cells, at 10 µM, stronger effect = higher value.
Test [11] deals with AP-2 complex subunit beta (Homo sapiens) (UniProt P63010). In words: beta-arrestin/AP2 interaction blockers – biochemical, validation set, GST-AP2 beads, flow cytometry, pilot screen (AID 504541;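 active = inhibition above 54%, about 3 SD of non-fluorescent compounds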;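 note: AP2 carries R879A mutation and is captured from E. coli lysate; bead-bound FITC arrestin peptide fluorescence measuring arrestin peptide binding to AP2; 0% = DMSO wells and 100% = excess unlabeled arrestin peptide control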). The following applies: FITC arrestin peptide, at 10 µM, stronger effect = higher value, AP2 beta2 appendage fragment, R879A mutant.
AP-2 complex subunit beta (Homo sapiens), sequence (P63010 whole entry, looked up, the tested form may be a part, one chain of several): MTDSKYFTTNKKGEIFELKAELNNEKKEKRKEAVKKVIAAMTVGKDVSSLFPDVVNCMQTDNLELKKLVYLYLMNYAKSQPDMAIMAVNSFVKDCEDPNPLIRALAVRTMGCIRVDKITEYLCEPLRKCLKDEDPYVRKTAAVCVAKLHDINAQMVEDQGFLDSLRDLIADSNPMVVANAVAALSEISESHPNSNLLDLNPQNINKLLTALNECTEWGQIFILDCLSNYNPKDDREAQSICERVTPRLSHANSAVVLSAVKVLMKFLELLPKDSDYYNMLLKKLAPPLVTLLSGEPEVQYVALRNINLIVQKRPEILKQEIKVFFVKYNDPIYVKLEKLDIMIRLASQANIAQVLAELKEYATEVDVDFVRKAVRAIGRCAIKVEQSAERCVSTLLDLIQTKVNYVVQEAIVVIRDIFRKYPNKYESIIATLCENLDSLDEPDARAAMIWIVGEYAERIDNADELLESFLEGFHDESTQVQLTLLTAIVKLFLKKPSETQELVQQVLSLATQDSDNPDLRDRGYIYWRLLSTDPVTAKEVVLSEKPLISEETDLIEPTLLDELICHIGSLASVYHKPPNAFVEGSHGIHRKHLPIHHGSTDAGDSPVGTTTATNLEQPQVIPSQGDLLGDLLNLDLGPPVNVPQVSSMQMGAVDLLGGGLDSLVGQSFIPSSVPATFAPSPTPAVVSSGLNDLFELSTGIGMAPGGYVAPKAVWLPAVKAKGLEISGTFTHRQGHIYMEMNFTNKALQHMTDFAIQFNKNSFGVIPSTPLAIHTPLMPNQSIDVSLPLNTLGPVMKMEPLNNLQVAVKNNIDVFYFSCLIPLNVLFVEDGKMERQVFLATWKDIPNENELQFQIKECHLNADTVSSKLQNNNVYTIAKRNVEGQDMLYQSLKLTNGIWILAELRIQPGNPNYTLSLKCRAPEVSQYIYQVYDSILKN
The nature of test [12]: cytosolic pH regulators acting via V-ATPase – S. cerevisiae, pHLuorin, HTS validation (AID 504600; in the data active = response above about 15%;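 note: plate controls were DMSO for no effect and reference compound for full effect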). Conditions: V-ATPase proton transport, at 10 µM, stronger effect = higher value.
Test [13] relates to anti-desmoglein-3 scFv antibody binding to human DSG3. The experiment in a line: blockers of pathogenic pemphigus antibody–desmoglein-3 binding – biochemical, validation compound set, bead-based, flow cytometry, pilot screen (AID 588368;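 active = binding below the plate cutoff, the plate median minus 3 SD, with a reading above zero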;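 note: signal is the median channel fluorescence of bead-bound GFP antibody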). The following applies: Protein G beads, DSG3-Fc, scFv-GFP binding, at 10 µM, stronger effect = lower value.
A short description of test [14]: Nile Red efflux blockade in pump-expressing yeast – validation compound set, multiplex, phenotypic, pilot screen (AID 588506;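 active = efflux inhibition above 0.42, the validation set average plus 4 SD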;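 note: Nile Red retained in cells so higher fluorescence means more efflux inhibition; 0 = negative control wells and 1 = enniatin B 25 µM full block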). The following applies: S. cerevisiae pump-expressing triplex, Nile Red efflux flow cytometry; at 10 µM; stronger effect = higher value; the pumps come from Candida albicans.
Test [15] concerns the target ATP-binding cassette sub-family B member 6 (Homo sapiens) (UniProt Q9NP58). The experiment in a line: blockers of ABCB6-driven porphyrin uptake – K562-ABCB6 cells, flow cytometry, validation set, pilot screen (AID 588550).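 Note: 0% = DMSO wells and 100% = benzethonium chloride 70 µM positive control.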 The following applies: K562-ABCB6 porphyrin accumulation, 1 h, at 10 µM, stronger effect = higher value.
Test [16] in a line: AML differentiation inducers, ER-HoxA9 marrow cells – cell-based, GFP/MAC1 double positive, flow cytometry, validation set, primary screen (AID 588685;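 active = differentiation response of at least 50%, scaled between solvent and reference control, from cells with both markers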;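 note: compound exposure lasts four days before antibody staining and flow analysis; 0% = DMSO wells and 100% = 5 µM fulvestrant positive control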). The following applies: stronger effect = higher value, normalized: vehicle 0, fulvestrant 100.

Inconclusive results are not listed. Active and inactive are the calls of the source.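 Rule for the calls, unless noted: active = inhibition above the screen-wide mean plus 3 SD, about 51%; inactive = the rest.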

Beta-2 adrenergic receptor (Homo sapiens), sequence (P07550 whole entry, looked up): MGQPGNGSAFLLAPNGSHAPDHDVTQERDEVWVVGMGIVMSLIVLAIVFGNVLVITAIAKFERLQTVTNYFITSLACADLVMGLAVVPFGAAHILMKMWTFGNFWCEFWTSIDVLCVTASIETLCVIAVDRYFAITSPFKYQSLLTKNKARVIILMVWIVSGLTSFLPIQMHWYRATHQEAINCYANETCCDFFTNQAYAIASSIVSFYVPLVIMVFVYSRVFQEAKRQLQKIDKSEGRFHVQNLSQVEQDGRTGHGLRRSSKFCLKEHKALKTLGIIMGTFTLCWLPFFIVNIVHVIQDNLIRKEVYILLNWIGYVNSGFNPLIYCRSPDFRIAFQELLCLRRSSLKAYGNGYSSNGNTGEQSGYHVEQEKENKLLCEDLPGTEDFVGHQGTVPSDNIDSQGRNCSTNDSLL
Integrin beta-1 (Homo sapiens) + Integrin alpha-4 (Homo sapiens), sequence (P05556 whole entry, looked up): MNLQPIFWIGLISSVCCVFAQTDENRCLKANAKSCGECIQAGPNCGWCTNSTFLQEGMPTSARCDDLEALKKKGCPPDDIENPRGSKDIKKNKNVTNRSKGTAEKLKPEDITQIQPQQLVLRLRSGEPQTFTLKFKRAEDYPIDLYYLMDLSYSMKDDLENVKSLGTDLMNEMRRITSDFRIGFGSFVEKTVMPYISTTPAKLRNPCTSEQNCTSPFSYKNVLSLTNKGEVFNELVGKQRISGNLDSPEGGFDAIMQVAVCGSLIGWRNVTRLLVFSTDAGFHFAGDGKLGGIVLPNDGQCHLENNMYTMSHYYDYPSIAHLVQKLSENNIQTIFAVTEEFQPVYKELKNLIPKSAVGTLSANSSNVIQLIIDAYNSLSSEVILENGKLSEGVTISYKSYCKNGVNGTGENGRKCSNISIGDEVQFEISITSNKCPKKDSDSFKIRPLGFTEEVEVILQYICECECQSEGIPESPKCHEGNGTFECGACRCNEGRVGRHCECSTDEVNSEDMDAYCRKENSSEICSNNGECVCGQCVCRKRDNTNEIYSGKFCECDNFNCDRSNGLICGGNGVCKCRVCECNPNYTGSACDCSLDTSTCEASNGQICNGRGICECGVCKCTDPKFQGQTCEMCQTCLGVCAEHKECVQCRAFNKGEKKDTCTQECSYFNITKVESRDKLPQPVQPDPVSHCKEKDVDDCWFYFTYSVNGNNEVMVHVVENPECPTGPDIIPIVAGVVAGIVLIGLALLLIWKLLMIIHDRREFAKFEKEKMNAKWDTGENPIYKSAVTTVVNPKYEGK
Integrin beta-1 (Homo sapiens) + Integrin alpha-4 (Homo sapiens), sequence (P13612 whole entry, looked up): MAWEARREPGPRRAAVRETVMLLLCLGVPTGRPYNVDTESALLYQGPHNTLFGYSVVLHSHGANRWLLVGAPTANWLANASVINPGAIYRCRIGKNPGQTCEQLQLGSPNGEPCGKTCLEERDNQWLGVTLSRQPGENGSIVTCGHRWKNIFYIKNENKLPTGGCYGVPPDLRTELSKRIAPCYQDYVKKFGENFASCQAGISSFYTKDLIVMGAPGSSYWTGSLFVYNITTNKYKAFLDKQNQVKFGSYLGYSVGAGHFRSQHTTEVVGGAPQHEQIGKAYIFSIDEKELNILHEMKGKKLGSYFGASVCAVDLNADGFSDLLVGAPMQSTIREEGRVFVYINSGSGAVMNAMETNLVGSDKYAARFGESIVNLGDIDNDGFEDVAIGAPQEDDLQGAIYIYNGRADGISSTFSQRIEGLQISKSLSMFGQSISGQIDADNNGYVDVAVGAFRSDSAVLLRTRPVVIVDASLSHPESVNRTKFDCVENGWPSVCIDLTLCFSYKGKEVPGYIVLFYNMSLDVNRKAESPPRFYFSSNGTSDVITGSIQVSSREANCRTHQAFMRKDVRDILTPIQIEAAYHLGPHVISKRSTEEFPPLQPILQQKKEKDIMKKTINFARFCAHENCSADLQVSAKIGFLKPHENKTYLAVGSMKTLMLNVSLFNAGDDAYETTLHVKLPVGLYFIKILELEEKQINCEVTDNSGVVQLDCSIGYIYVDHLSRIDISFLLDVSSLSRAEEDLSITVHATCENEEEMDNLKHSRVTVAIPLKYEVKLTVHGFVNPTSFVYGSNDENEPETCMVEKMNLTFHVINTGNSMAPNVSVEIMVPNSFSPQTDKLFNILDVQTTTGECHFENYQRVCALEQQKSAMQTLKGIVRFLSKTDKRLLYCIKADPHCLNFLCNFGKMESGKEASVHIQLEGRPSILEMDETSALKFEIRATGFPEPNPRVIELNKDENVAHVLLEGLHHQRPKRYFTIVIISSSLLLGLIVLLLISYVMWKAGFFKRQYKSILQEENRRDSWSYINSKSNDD
ATP-binding cassette sub-family B member 6 (Homo sapiens), sequence (Q9NP58 whole entry, looked up): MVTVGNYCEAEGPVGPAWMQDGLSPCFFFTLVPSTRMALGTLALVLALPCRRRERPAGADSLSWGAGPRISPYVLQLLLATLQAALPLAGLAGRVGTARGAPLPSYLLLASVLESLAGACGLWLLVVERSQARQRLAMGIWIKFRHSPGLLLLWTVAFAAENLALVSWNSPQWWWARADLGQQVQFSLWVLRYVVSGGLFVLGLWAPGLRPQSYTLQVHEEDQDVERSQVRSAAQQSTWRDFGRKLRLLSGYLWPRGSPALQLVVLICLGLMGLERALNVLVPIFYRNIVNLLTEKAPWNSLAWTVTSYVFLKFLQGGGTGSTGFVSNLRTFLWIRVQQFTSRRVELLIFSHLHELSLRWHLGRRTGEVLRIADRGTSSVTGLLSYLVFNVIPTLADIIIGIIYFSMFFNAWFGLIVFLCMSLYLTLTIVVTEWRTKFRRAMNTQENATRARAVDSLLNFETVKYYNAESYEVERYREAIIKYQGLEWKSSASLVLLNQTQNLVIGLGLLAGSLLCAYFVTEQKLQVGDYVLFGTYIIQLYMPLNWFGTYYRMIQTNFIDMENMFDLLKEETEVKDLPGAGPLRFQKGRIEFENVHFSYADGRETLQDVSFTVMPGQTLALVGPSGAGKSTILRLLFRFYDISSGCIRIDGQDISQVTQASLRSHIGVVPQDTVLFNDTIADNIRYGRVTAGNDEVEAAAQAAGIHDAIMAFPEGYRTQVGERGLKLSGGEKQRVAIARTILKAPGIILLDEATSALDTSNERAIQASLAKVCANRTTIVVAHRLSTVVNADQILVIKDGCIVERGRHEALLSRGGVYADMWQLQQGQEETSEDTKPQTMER

Regarding `COc1ccc(-c2csc(-c3cccnc3)n2)cc1C`, the percent of DMSO control GFP in test [1] was 98.2% (inactive). Besides, the values for the GFP response vs DMSO in test [2] and in test [4] were 111% (inactive) and 95.7% (inactive), respectively. For the same compound, the percent response of DMSO control in [3] was 91% (inactive). In addition, the GFP response, % of DMSO in [5] was 84.4% (inactive). For the same compound, the double positive events in [6] came to 59.8%. In addition, in [6], the vesicle binding response is 170% (inactive). Also, the inhibition in [7] was 0.94% (inactive); in test [11], 7.91% (inactive); in test [15], 3% (inactive). Further, the superoxide response (% of plate) in test [8] was 102% (inactive). The aptamer binding inhibition in test [9] was 4% (inactive). Further, the results for the response in [10] and in [12] were 3.47% (inactive) and -1.19% (inactive), respectively. Further, the binding (% of control) in test [13] is 102% (inactive). In addition, in [14], the efflux inhibition (fraction of control) is 0.12 (inactive). In test [16], the differentiation response is 4% (inactive).
Consider `CC[C@]1(O)CC2CN(CCc3c([nH]c4ccccc34)[C@@](C(=O)OC)(c3cc4c(cc3OC)N(C=O)[C@H]3[C@@](O)(C(=O)OC)[C@H](OC(C)=O)[C@]5(CC)C=CCN6CC[C@]43[C@@H]65)C2)C1` (stereo partly drawn), for which the percent of DMSO control GFP in test [1] was 103% (inactive). Moreover, the results for the GFP response vs DMSO in test [2] and in test [4] were 98.5% (inactive) and 94% (inactive), respectively. For the same compound, the percent response of DMSO control in test [3] was 101% (inactive). Besides, the GFP response, % of DMSO in test [5] is 98.5% (inactive). In test [6], this compound registered a double positive events of 61.8%. Further, in test [6], the vesicle binding response is 204% (inactive). Besides, the inhibition in test [7] was 48.7% (inactive); in test [11] it was -4.62% (inactive); in test [15], 112% (active). Also, the superoxide response (% of plate) in test [8] is 93% (inactive). The aptamer binding inhibition in [9] was 3% (inactive). For the same compound, the response in test [10] was 23.4% (inactive); in test [12] it was 6.03% (inactive). Moreover, the binding (% of control) in [13] was 97.2% (inactive). For the same compound, in test [14], the efflux inhibition (fraction of control) was 0.12 (inactive). Further, the differentiation response in test [16] is 4% (inactive).
On to `CC(C)(C)N1NC2(CCCCC2)NC1=S`, for which, in test [1], the percent of DMSO control GFP is 99.8% (inactive). Also, the values for the GFP response vs DMSO in test [2] and in test [4] were 113% (inactive) and 80.9% (inactive), respectively. Also, in [3], the percent response of DMSO control is 118% (inactive). Also, the GFP response, % of DMSO in [5] is 95.2% (inactive). In addition, the double positive events in test [6] was 53.1%. The vesicle binding response in test [6] was 193% (inactive). Moreover, the inhibition is -3.24% (inactive) in test [7], -12.7% (inactive) in test [11] and 7% (inactive) in test [15]. The superoxide response (% of plate) in test [8] is 125% (inactive). The aptamer binding inhibition in test [9] is -1% (inactive). Besides, the response was -12.5% (inactive) in test [10] and 0.59% (inactive) in [12]. Further, the binding (% of control) in test [13] is 104% (inactive). In test [14], the efflux inhibition (fraction of control) was 0.27 (inactive). Moreover, the differentiation response in test [16] is 1.64% (inactive).
Take `CCCNCC(O)COc1ccccc1C(=O)CCc1ccccc1` (stereo not drawn): the percent of DMSO control GFP in [1] is 101% (inactive). Also, the GFP response vs DMSO in [2] was 110% (inactive); in [4], 88.7% (inactive). In test [3], the percent response of DMSO control is 89.6% (inactive). For the same compound, the GFP response, % of DMSO in test [5] was 92.9% (inactive). The double positive events in test [6] stood at 62.4%. Moreover, the vesicle binding response in [6] was 894% (inactive). In addition, the inhibition in test [7] is 21.3% (inactive); in test [11], -4.07% (inactive); in [15] it was -1% (inactive). The superoxide response (% of plate) in test [8] was 98.6% (inactive). Further, in test [9], the aptamer binding inhibition is 3% (inactive). For the same compound, the results for the response in [10] and in test [12] were -7.14% (inactive) and 0.31% (inactive), respectively. Also, the binding (% of control) in test [13] was 100% (inactive). In addition, the efflux inhibition (fraction of control) in test [14] is 0.11 (inactive). Further, the differentiation response in test [16] is -0.73% (inactive).

These data come from PubChem BioAssay.
